# Test results from PubChem BioAssay (NCATS).
# Values without a mark were called inactive. Inconclusive results are not listed. The source made the active and inactive calls. Unless noted, calls come from the whole dose curve; as a rule, active = well fitted curve in the direction sought with a large enough effect; inconclusive = small, poorly fitted or top-dose-only effect, or another doubt; inactive = no such curve, though single readings can be large; an effect the other way counts as inactive or inconclusive.
# What was measured:
# [1] = biological target: Lysosomal acid glucosylceramidase (Homo sapiens) (UniProt P04062); assay: Glucocerebrosidase-p2 (AID 348; in the data active = potency below about 10 µM; note: potency is the fitted concentration of half-maximal effect); conditions: purified GBA, blue fluorogenic substrate, 40 min
# How it was run: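 Normal human glucocerebrosidase (0.2 nM) with blue fluorogenic substrate (80 uM final) in citrate/phosphate pH 5.9 with 10mM sodium taurocholate, 0.01% tween-20; 40 min RT, NaOH/glycine stop; fluorescence Ex 365/Em 440; AC50 from a titration from 0.6 nM upwards.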
# [2] = AP1 Signaling Pathway (AID 357; active = well fitted curve in either direction with a large enough effect, not every such curve was filed as active; note: % is set by controls: 0 for no effect and ±100 for the full control effect); conditions: ME-180 AP-1-bla reporter, EGF-induced, beta-lactamase ratio, 5 h; at 7.69 µM (top of the series) unless noted
# How it was run: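 AP-1-bla ME-180 cells with beta-lactamase reporter under AP-1 response element, stimulated with EC50 EGF; compounds titrated, 5 hours at 37 degrees Celsius. CCF4 read at 460/530 nm ratio; positive and negative modulators judged by AC50.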
# [3] = biological target: Cytochrome P450 1A2 (Homo sapiens) (UniProt P05177); assay: p450-cyp1a2 (AID 410; calls by dose curve;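 note: -100% = full effect of reference inhibitor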); conditions: recombinant CYP1A2, luciferin-ME demethylation, luminescence; series mostly up to 57 µM
# How it was run: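 Read-out is luminescence from luciferin produced by CYP1A2 demethylation of Luciferin-ME (100uM, at Km). Detection reagent stopped the 60 min NADPH-dependent reaction; signals were normalized to 57 uM furafylline.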
# [4] = Stat Signaling Pathway (AID 446; active = well fitted curve in either direction with a large enough effect, not every such curve was filed as active;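 note: ME-180 cervical cancer cells given 40 pM IL-6 alongside compound; SIE-controlled beta-lactamase reporter measured as 460/530 nm FRET emission ratio; % is set by controls: 0 for no effect and ±100 for the full control effect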); conditions: ME-180 (cervical carcinoma) SIE beta-lactamase reporter, IL-6 stimulated, 5 h; at 7.69 µM (top of the series) unless noted
# How it was run: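 Overnight-plated ME-180 cells bearing a STAT Inducible Element beta-lactamase reporter; 5 h co-exposure to compound and 40 pM IL-6; values normalized to 300 pM IL-6 and 125 nM JAK inhibitor controls.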
# [5] = biological target: Glucocorticoid receptor (Homo sapiens) (UniProt P04150); assay: GR-GFP Redistribution (AID 450;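 active = compounds whose dose series gives a full or clear partial fitted curve of increased nuclear translocation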; note: potency is the fitted concentration of half-maximal effect); conditions: U2OS GR-GFP nuclear translocation, laser cytometry, 2 h
# [6] = biological target: Glucocorticoid receptor (Homo sapiens) (UniProt P04150); assay: GR-EFC Redistribution (AID 451; calls by dose curve; note: potency is the fitted concentration of half-maximal effect); conditions: CHO-K1 GR-EFC translocation, beta-gal luminescence, 2 h
# How it was run: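 CHO-K1 cells expressing nuclear EA and GR-ED fragments of b-gal; compounds titrated up to 46 uM final, 2 h at 37 C. GR nuclear translocation read as complemented b-gal luminescence after 1 h RT detection.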
# [7] = biological target: Mitogen-activated protein kinase 10 (Mus musculus) (UniProt Q61831); assay: JNK3 AlphaScreen Assay (AID 530; active = well fitted curve in either direction with a large enough effect, not every such curve was filed as active;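 note: kinase came from lysate of stimulated human HepG2 cells; signal reports phosphorylation of biotinylated GST-cJun 1-79 at Ser73 with 10 µM ATP; % is set by controls: 0 for no effect and ±100 for the full control effect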); conditions: JNK3 lysate, c-Jun phosphorylation; series mostly up to 57.1 µM
# How it was run: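 HepG2 lysate (IL-1b/TNFa pre-activated) + biotin-GST-cJun 1-79 + anti-pSer73 cJun; cpd titration, 15 min RT; ATP 10 uM start; Tris pH 7.6, MgCl2, DTT, vanadate; beads in EDTA buffer; AlphaScreen.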
# [8] = biological target: 3',5'-cyclic-AMP phosphodiesterase 4B (Homo sapiens) (UniProt Q07343); assay: qHTS Assay for Inhibitors of PDE-IV (AID 607; active = well fitted activation curve with a large enough effect in the main read-out, with a control signal flat, not every such curve was filed as active; note: % of control where 0% means no effect); conditions: HEK293 ACTOne CNG channel cells, membrane potential fluorescence; series mostly up to 22.9 µM
# How it was run: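 Live HEK293 cells with a modified cyclic nucleotide-gated (CNG) channel report intracellular cAMP via membrane-potential dye fluorescence (ex 535/em 590 nm). Endogenous PDE-IV was targeted. Compounds were tested at up to 22.9 uM final; RO 20-1724 100 uM served as control.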
# [9] = biological target: Cytochrome P450 2C9 (Homo sapiens) (UniProt P11712); assay: qHTS Assay for Inhibitors and Substrates of Cytochrome P450 2C9 (AID 883); conditions: recombinant CYP2C9, luciferin-H luminescence, 60 min; series mostly up to 57.1 µM; note: potency is the fitted concentration of half-maximal effect; nearly all actives have a fitted effect of over 60% in size
# How it was run: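 Signal: luciferase luminescence reporting luciferin produced by CYP2C9. Conditions: 10nM enzyme, Luciferin-H 100uM at KM, 25mM KPO4, 37C, 60 min NADPH-driven reaction. Reference: 57uM sulphaphenazole as 100% inhibition.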
# [10] = biological target: Cytochrome P450 2C19 (Homo sapiens) (UniProt P33261); assay: qHTS Assay for Inhibitors and Substrates of Cytochrome P450 2C19 (AID 899); conditions: recombinant CYP2C19, luciferin-H EGE luminescence; series mostly up to 57.1 µM; note: potency is the fitted concentration of half-maximal effect; nearly all actives have a fitted effect of over 60% in size
# How it was run: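 Signal comes from luciferase acting on luciferin released by CYP2C19-mediated hydroxylation of Luciferin-H EGE, 10uM (KM). Assay mix: 5nM enzyme, 50mM KPO4; 60 min at 37C with NADPH regeneration. Data normalized against 57uM ketoconazole.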
# [11] = Cell Viability qHTS for small molecule stabilizers of the endoplasmic reticulum resident proteome (AID 1508629); conditions: cell viability counter-screen, 100 nM thapsigargin for final 4 h;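 note: potency is the fitted concentration of half-maximal effect; compound exposure about 46 h in total before the viability read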
# [12] = biological target: Rap guanine nucleotide exchange factor 3 (Homo sapiens) (UniProt O95398); assay: Confirmatory qHTS for agonist of cAMP-regulated guanine nucleotide exchange factor 3 (EPAC1) (AID 1645881); conditions: EPAC1 Rap1B BODIPY-GDP exchange fluorescence, 100% = cAMP control response; series mostly up to 154 µM;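 note: EPAC1 catalysed release of BODIPY-GDP from Rap1B seen as fluorescence loss; nearly all actives have a fitted effect of over 75% in size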
# [13] = biological target: Rap guanine nucleotide exchange factor 4 (Homo sapiens) (UniProt Q8WZA2); assay: Confirmatory qHTS for agonist of cAMP-regulated guanine nucleotide exchange factor 4 (EPAC2) (AID 1645884); conditions: EPAC2 GEF activity, Rap1B-BODIPY-GDP fluorescence, percent relative to cAMP agonist control; series mostly up to 154 µM;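 note: nucleotide exchange releases bodipy-GDP from Rap1 and this lowers its fluorescence; % is set by controls: 0 for no effect and ±100 for the full control effect; nearly all actives have a fitted effect of over 65% in size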
# [14] = biological target: Rap guanine nucleotide exchange factor 4 (Homo sapiens) (UniProt Q8WZA2); assay: Confirmatory qHTS for antagonist of cAMP-regulated guanine nucleotide exchange factor 4 (EPAC2) (AID 1645885); conditions: EPAC2 Rap1B-BODIPY-GDP exchange fluorescence, biochemical; series mostly up to 114 µM; note: % is set by controls: 0 for no effect and ±100 for the full control effect; nearly all actives have a fitted effect of over 25% in size
# [15] = Viability counterscreen for agonist of constitutive androstane receptor (CAR) against the NCATS DSHEA and TCM libraries (AID 1794838); conditions: HepG2 cell viability counterscreen, CAR agonist assay, co-treated with 0.75 µM CAR antagonist; series mostly up to 40 µM;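 note: HepG2 cells with CYP2B6 reporter and hCAR plus 0.75 µM PK11195 antagonist; 0% is about no effect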
# How it was run: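 Cell health was measured as CellTiter-Fluor signal in HepG2-CYP2B6-hCAR cells treated for 24 h with substances alongside the hCAR antagonist PK11195 (0.75 uM final).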
# [16] = HepG2 viability counterscreen (readout 2: ATP content) against the NCATS DSHEA and TCM libraries (AID 1794840); conditions: ATP content luminescence; series mostly up to 27.3 µM; note: 0% is about no effect
# How it was run: (§1)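 Same wells read twice: first fluorescence from cleaved GF-AFC substrate (25 uM final, 30 min, 37C) for live-cell protease, then CellTiter-Glo luminescence after 30 min at room temperature for ATP. HepG2 cells were exposed ~24 h to substances.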
# [17] = HepG2 viability counterscreen (readout 1: protease activity) against the NCATS DSHEA and TCM libraries (AID 1794841); conditions: qHTS concentration series; series mostly up to 27.3 µM;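 note: cells exposed to compounds for about 24 h before the protease read; 0% is about no effect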
# How it was run: as §1
# [18] = biological target: Cytochrome P450 3A4 (Homo sapiens) (UniProt P08684); assay: qHTS for inhibitors of CYP3A4 against the NCATS DSHEA and TCM libraries (AID 1919971); conditions: recombinant CYP3A4 enzyme activity, luminescence qHTS; note: potency is the fitted concentration of half-maximal effect
# How it was run: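 Isoform-specific enzyme and substrate levels; enzyme-free wells as background. Reaction: 1x NADPH regenerating system, 30-45 min, room temperature, shielded from light; luminescent detection reagent added, 30 min.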
# [19] = biological target: Cytochrome P450 2D6 (Homo sapiens) (UniProt P10635); assay: qHTS for inhibitors of CYP2D6 against the NCATS DSHEA and TCM libraries (AID 1919972); conditions: CYP2D6 enzymatic inhibition, luminescence qHTS; series mostly up to 34.1 µM; note: potency is the fitted concentration of half-maximal effect
# How it was run: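 qHTS, concentration–response format with most substances from 19.5 nM. CYP2D6 + pro-luciferin substrate, 15 min with compound, then 1x NADPH regen, 30–45 min RT dark. Glo detection 30 min, luminescence. Quinidine control.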
# [20] = qHTS to identify inhibitors of the type 1 interferon - major histocompatibility complex class I in skeletal muscle: primary screen against the NCATS Mechanism Interrogation Plate v5.0 (MIPE) Libary (AID 1347411); conditions: iHSKM cells + IFN-b, HiBiT-tagged MHC-I luminescence, 24 h; series mostly up to 45.8 µM;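 note: plate controls were vehicle for no effect and reference inhibitor for full effect; nearly all actives have a fitted effect of over 65% in size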
# How it was run: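 IFN-beta-driven (4 ng/ml) HLA-B-HiBit expression in CRISPR-tagged C25cl48 myoblasts; compounds 11-pt, 1:3, max 46 uM, 24 hr exposure; lytic NanoLuc complementation luminescence.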
# Chain of Glucocorticoid receptor (Homo sapiens) (P04150 whole entry, looked up, the tested form may be a part): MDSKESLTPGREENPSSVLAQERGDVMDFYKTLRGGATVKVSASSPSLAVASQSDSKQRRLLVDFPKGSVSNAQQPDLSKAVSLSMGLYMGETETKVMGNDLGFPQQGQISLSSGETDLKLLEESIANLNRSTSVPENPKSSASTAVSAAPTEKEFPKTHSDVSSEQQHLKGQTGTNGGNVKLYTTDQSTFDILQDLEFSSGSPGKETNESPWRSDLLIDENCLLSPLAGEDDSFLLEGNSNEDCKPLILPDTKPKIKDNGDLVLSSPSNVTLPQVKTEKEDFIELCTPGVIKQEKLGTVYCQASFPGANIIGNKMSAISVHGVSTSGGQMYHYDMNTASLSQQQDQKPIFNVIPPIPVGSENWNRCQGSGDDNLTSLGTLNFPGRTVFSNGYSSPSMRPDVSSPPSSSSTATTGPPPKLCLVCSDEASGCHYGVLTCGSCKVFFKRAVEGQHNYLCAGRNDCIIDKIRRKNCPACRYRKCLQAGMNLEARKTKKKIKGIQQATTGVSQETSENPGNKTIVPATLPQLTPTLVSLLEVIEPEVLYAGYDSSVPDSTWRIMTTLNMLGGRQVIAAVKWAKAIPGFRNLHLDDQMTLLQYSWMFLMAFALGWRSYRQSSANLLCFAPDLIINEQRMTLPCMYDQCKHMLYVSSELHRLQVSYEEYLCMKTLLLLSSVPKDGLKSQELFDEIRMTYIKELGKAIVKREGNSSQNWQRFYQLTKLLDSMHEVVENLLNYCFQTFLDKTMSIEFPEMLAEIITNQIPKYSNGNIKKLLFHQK
# Chain of Rap guanine nucleotide exchange factor 4 (Homo sapiens) (Q8WZA2 whole entry, looked up): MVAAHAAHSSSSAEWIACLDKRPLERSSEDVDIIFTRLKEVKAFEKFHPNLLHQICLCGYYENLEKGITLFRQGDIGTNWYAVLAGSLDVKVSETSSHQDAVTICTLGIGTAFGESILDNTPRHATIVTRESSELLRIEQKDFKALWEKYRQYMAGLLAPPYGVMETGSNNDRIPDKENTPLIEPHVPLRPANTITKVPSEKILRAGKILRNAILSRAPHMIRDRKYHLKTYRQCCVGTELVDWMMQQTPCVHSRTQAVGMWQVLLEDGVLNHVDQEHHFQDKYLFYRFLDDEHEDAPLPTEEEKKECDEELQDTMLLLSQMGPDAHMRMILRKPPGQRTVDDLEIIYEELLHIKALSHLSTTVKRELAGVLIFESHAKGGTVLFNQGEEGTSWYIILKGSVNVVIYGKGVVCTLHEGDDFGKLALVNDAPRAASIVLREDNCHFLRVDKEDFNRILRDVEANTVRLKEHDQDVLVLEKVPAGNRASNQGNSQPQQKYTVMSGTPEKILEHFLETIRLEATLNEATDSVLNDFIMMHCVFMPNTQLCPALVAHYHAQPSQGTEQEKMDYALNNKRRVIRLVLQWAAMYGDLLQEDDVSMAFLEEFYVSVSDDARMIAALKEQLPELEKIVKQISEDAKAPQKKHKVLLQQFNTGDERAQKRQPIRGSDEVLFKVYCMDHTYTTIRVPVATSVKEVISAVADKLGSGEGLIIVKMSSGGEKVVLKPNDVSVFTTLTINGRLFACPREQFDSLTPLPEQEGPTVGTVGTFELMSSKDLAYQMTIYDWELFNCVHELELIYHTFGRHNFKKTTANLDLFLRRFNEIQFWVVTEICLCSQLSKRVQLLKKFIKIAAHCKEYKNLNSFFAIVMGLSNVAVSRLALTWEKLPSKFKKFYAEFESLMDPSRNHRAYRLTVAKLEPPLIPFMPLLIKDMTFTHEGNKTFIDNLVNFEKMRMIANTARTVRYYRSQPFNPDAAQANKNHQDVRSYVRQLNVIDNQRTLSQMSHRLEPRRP
# Chain of Cytochrome P450 2C9 (Homo sapiens) (P11712 whole entry, looked up): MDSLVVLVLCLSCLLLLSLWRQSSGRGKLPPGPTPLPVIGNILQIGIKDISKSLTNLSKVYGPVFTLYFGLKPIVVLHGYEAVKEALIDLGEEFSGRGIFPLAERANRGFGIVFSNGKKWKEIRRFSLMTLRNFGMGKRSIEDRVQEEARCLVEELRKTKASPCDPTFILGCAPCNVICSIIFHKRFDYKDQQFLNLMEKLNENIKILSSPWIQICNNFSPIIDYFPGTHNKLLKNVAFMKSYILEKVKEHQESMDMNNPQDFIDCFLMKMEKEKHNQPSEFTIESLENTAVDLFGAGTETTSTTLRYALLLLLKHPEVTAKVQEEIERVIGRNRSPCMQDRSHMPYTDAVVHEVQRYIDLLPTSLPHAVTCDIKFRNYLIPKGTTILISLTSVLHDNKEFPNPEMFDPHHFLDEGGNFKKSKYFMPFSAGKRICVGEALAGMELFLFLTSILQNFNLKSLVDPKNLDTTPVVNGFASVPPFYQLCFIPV
# Chain of 3',5'-cyclic-AMP phosphodiesterase 4B (Homo sapiens) (Q07343 whole entry, looked up): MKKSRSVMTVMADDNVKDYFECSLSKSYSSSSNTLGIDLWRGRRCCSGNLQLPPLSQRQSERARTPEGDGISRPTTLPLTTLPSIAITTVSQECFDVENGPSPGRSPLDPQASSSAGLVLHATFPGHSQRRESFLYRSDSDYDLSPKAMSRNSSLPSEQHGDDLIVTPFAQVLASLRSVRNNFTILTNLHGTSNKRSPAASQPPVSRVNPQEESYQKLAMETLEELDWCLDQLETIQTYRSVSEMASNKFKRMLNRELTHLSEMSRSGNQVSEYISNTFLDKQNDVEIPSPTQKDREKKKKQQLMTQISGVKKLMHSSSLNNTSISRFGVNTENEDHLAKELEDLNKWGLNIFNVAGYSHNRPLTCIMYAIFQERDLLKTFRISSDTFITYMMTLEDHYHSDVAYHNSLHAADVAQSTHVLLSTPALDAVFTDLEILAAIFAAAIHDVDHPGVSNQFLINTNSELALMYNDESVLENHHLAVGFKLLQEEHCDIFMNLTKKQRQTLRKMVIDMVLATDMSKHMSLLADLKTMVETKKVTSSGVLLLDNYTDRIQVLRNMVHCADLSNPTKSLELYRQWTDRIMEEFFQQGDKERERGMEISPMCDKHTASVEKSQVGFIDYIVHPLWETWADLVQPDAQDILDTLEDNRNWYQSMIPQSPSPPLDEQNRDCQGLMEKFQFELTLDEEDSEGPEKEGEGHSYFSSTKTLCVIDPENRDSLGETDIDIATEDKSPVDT
# Chain of Cytochrome P450 3A4 (Homo sapiens) (P08684 whole entry, looked up, canonical isoform): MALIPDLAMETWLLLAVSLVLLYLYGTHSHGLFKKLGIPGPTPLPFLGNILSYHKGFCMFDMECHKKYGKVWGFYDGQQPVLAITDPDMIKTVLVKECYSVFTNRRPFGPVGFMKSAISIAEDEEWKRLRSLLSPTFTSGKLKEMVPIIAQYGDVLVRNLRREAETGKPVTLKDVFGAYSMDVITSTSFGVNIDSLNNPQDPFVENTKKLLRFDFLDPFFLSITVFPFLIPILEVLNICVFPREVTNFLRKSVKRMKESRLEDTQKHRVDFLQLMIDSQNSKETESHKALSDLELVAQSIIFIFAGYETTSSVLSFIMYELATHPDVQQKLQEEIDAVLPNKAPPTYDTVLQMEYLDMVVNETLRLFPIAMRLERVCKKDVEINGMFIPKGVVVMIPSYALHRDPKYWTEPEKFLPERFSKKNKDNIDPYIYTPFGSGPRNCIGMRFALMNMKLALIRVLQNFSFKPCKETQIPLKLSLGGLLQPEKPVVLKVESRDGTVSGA
# Chain of Cytochrome P450 2C19 (Homo sapiens) (P33261 whole entry, looked up): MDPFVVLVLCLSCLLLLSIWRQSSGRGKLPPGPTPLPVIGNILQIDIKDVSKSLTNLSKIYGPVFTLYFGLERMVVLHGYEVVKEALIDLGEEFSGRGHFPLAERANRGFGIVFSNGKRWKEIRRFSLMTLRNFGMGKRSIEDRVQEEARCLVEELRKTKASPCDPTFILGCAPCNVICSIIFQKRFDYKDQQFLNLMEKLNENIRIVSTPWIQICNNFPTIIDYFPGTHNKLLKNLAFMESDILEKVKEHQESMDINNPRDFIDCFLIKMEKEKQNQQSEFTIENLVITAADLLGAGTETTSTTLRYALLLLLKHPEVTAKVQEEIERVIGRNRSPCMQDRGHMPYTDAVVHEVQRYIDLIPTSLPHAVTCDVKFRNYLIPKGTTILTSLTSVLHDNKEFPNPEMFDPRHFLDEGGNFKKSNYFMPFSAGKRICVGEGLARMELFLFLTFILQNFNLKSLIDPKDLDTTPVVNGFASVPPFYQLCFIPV
# Chain of Rap guanine nucleotide exchange factor 3 (Homo sapiens) (O95398 whole entry, looked up): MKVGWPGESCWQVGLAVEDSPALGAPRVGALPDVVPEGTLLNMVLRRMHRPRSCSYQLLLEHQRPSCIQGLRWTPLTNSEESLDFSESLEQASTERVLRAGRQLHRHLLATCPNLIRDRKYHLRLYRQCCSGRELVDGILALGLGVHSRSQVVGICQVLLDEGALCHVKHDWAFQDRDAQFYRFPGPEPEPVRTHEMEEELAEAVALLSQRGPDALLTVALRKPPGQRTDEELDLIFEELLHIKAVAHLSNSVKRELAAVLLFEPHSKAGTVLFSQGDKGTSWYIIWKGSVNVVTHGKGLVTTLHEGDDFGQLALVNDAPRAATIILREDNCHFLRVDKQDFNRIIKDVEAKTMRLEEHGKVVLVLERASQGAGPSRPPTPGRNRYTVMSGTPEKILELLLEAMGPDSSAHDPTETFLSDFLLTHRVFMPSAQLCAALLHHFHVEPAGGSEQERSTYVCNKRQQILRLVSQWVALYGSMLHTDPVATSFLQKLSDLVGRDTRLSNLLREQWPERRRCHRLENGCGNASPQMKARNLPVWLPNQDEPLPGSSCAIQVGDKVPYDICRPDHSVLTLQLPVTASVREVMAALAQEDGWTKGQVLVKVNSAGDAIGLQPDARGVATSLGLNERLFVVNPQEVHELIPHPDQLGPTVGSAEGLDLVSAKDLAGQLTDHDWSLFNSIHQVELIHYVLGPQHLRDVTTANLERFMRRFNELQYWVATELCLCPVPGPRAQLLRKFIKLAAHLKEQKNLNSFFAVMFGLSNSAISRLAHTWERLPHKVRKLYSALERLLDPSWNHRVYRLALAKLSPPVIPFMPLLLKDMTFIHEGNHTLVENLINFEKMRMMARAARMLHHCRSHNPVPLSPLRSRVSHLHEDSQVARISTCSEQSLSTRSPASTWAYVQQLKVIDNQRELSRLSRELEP
smiles,measurement,setting,value
CC(C)=CCc1c2c(c3occ(-c4ccc(O)c(O)c4)c(=O)c3c1O)C=CC(C)(C)O2,Potency,[1],> 11.4 µM
same,"activity change, negative = inhibition",[2],-0.16%
same,"activity change, negative = inhibition",[3],-3% [at 2.29 µM]
same,"activity, negative = inhibition",[4],-4.46%
same,Potency,[5],> 46 µM
same,Potency,[6],> 9.22 µM
same,"activity change, negative = inhibition",[7],-1.7% [at 11.4 µM]
same,Potency,[8],inactive
same,Potency,[9],3.16 µM (active)
same,Potency,[10],2 µM (active)
same,Potency,[11],7.94 µM (active)
same,outcome,[12],inactive
same,outcome,[13],inactive
same,Potency,[14],inactive
O=C(OC[C@H]1O[C@@H](OC(=O)c2cc(O)c(O)c(O)c2)[C@H](OC(=O)c2cc(O)c(O)c(O)c2)[C@@H](OC(=O)c2cc(O)c(O)c(O)c2)[C@@H]1OC(=O)c1cc(O)c(O)c(O)c1)c1cc(O)c(O)c(O)c1,outcome,[15],inactive
same,outcome,[16],inactive
same,outcome,[17],inactive
same,Potency,[18],7.08 µM (active)
same,Potency,[19],14.1 µM (active)
CC1c2cccc(O)c2C(O)=C2C(=O)C3(O)C(O)=C(C(N)=O)C(=O)C(N(C)C)C3C(O)C21 (stereo unspecified),Potency,[20],inactive
CN(C)c1cc(NC(=O)CNC(C)(C)C)c(O)c2c1C[C@H]1C[C@H]3[C@H](N(C)C)C(=O)C(C(N)=O)=C(O)[C@]3(O)C(=O)C1=C2O,Potency,[20],inactive
